Experimental data: PubChem BioAssay (EPA / NIEHS)
Inconclusive results are not listed. Active and inactive are the calls of the source. The calls were made as follows, unless noted: active = hit-call score of the fitted dose curve at least 0.9, where 1 is the maximum; inactive = score below 0.9.

Tests used:
[1] = biological target: Glucocorticoid receptor (Homo sapiens) (UniProt P04150); assay: ATG_GR_TRANS: Attagene TRANS-FACTORIAL HepG2 Assay for human Glucocorticoid Receptor (GR) (AID 2282978; active = hit-call score of the fitted dose curve at least 0.9, where 1 is the maximum;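 also: activators score as hits since higher reporter transcript over DMSO is fitted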); conditions: HepG2 Attagene TRANS GR reporter, mRNA transcription
Chain of Glucocorticoid receptor (Homo sapiens) (P04150 whole entry, looked up, the tested form may be a part): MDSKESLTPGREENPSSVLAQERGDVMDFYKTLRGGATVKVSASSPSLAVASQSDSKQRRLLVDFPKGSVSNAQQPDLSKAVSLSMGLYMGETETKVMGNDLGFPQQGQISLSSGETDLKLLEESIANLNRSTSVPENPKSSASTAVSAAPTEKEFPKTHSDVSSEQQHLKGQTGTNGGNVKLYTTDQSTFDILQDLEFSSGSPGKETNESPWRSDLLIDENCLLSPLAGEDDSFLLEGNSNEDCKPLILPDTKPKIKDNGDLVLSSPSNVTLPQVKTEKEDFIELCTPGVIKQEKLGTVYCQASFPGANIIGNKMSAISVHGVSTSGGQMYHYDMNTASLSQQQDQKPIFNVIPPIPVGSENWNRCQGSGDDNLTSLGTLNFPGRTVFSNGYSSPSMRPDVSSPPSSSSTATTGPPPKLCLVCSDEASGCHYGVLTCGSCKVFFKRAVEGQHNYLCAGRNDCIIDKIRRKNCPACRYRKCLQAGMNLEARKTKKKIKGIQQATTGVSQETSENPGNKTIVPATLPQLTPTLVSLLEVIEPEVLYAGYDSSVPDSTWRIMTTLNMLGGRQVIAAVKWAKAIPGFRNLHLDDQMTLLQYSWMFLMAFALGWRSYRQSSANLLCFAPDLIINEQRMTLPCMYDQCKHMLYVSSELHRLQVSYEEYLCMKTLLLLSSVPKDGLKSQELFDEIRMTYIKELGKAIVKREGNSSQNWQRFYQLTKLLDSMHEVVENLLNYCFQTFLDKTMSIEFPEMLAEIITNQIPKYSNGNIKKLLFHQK
How it was run: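 In this trans-factorial format, exogenous NR-GAL4 chimeric proteins in transfected HepG2 cells regulate GAL4-UAS reporter transcription. After 24 h treatment, reporter mRNA induction relative to DMSO is read by RT-PCR and capillary electrophoresis.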

[2] = biological target: Oxysterols receptor LXR-beta (Homo sapiens) (UniProt P55055); assay: ATG_LXRb_TRANS: Attagene TRANS-FACTORIAL HepG2 Assay for human Liver X Receptor beta (LXRb) (AID 2282981; active = hit-call score of the fitted dose curve at least 0.9, where 1 is the maximum); conditions: HepG2 Attagene TRANS GAL4-LXRb reporter, mRNA
Chain of Oxysterols receptor LXR-beta (Homo sapiens) (P55055 whole entry, looked up, the tested form may be a part): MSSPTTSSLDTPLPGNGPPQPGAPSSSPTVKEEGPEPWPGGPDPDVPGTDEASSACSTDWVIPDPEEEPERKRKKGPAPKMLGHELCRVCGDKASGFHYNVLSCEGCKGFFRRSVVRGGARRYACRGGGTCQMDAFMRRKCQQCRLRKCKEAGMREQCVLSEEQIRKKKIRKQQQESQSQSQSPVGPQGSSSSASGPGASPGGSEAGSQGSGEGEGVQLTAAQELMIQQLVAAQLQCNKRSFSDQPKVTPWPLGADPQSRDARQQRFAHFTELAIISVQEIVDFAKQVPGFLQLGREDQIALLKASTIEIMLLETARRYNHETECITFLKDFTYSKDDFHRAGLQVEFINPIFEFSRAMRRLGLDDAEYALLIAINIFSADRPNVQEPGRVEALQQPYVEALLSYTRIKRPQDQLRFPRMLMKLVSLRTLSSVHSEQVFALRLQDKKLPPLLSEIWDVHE
How it was run: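 After 24 h of chemical treatment, transfected HepG2 cells yield total RNA; reporter cDNA is PCR-amplified, FAM-labelled, HpaI-cut and run on capillary electrophoresis. Signal reflects chimeric LXRb-Gal4 activity on GAL4-UAS reporters.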

[3] = biological target: Transcriptional activator Myb (Homo sapiens) (UniProt P10242); assay: ATG_Myb_CIS: Attagene CIS-FACTORIAL HepG2 Assay for human Myeloblastosis (Myb) Proto-Oncogene Transcription Factor (AID 2282986); conditions: HepG2 Attagene CIS-FACTORIAL Myb reporter transcription; actives raise or lower the signal
Chain of Transcriptional activator Myb (Homo sapiens) (P10242 whole entry, looked up): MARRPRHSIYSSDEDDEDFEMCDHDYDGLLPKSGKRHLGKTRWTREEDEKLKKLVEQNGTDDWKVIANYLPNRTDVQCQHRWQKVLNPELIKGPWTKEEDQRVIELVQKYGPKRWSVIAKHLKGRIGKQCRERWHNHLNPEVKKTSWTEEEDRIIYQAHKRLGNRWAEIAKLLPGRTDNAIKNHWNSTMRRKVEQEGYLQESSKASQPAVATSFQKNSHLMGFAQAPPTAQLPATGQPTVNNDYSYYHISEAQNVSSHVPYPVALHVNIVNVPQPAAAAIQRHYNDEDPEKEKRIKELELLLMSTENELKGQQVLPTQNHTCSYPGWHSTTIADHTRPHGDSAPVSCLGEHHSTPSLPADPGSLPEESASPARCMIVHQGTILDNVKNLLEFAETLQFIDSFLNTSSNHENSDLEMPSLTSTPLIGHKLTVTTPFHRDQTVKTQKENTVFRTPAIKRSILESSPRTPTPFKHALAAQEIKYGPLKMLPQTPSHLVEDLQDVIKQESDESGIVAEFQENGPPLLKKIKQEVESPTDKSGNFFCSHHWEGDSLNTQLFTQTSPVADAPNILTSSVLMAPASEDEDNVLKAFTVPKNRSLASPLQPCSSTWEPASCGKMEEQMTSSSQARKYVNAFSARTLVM
How it was run: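 Steps: transfect HepG2 with cis-regulated reporter units; dose with chemical for 24 h; isolate RNA, reverse-transcribe, PCR-amplify and FAM-label reporter sequences; digest with HpaI; resolve by capillary electrophoresis. Activity fitted in both directions relative to DMSO.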

[4] = ATG_NFI_CIS: Attagene CIS-FACTORIAL HepG2 Assay for human Nuclear Factor I (NFI) (AID 2282989); conditions: HepG2 cis-regulatory reporter, NFI response element transcription; actives raise or lower the signal
How it was run: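 After transient transfection of HepG2 with cis-promoter reporter constructs and 24 h dosing, RNA is reverse-transcribed, amplified, 6-FAM end-labelled and HpaI-digested before capillary analysis. Bidirectional curve fitting against DMSO.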

[5] = biological target: Myc proto-oncogene protein (Homo sapiens) (UniProt P01106); assay: ATG_Myc_CIS: Attagene CIS-FACTORIAL HepG2 Assay for human Myelocytomatosis (Myc) Proto-Oncogene Transcription Factor (AID 2282990); conditions: HepG2, Attagene cis-reporter transcription factor activity; actives raise or lower the signal
Chain of Myc proto-oncogene protein (Homo sapiens) (P01106 whole entry, looked up, the tested form may be a part): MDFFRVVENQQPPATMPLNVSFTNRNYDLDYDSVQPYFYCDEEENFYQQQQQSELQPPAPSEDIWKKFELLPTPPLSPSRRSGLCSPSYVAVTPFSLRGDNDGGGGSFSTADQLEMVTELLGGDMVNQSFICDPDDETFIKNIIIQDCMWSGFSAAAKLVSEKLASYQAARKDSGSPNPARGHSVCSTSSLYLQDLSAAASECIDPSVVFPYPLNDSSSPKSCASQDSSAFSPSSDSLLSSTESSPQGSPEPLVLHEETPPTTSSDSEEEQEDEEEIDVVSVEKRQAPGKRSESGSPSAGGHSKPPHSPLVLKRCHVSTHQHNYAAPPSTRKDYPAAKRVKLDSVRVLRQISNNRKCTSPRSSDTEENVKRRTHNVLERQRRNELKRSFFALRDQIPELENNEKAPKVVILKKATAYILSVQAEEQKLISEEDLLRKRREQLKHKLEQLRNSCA
How it was run: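 After 24 h chemical treatment of HepG2 cells carrying multiplexed cis-regulated reporter constructs, reporter transcripts quantified by RT-PCR and capillary electrophoresis of fluorescent fragments. Gain or loss fitted against DMSO baseline.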

[6] = ATG_NF_kB_CIS: Attagene CIS-FACTORIAL HepG2 Assay for human Nuclear Factor Kappa B (NF-kB) (AID 2282991); conditions: HepG2 Attagene cis-factorial NF-kB reporter mRNA; actives raise or lower the signal
How it was run: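 Endogenous transcription factor activity in HepG2 was captured via cis-regulated reporter constructs; after 24 h dosing, reporter mRNA was reverse-transcribed, amplified, fluorescently labelled and sized by capillary electrophoresis, with activity fitted bidirectionally relative to DMSO.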

[7] = ATG_NRF2_ARE_CIS: Attagene CIS-FACTORIAL HepG2 Assay for human Nuclear Factor Erythroid 2 Related Factor 2 (NFR2) response to Antioxidant Response Elements (ARE) (AID 2282992); conditions: HepG2 Attagene ARE/NRF2 reporter, transcription factor activity; actives raise or lower the signal
How it was run: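 Endogenous transcription factor activity in human liver HepG2 cells is tracked via a cis-element-driven reporter within a multiplexed set. mRNA induction is read by RT-PCR and capillary electrophoresis after 24 h, with DMSO as baseline.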

[8] = ATG_Oct_MLP_CIS: Attagene CIS-FACTORIAL HepG2 Assay for human Octamer-Binding Transcription Factor (Oct) (AID 2282993); conditions: HepG2 Attagene cis-factorial Oct reporter, mRNA; actives raise or lower the signal
How it was run: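 Cells of the HepG2 line express promoter-controlled reporter sequences whose mRNA levels, after 24 h treatment, are measured by RT-PCR and capillary electrophoresis. Increases and decreases are scored relative to DMSO.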

[9] = biological target: Hepatocyte nuclear factor 4-alpha (Homo sapiens) (UniProt P41235); assay: ATG_HNF4a_TRANS: Attagene TRANS-FACTORIAL HepG2 Assay for human Hepatocyte Nuclear Factor 4 alpha (HNF4a) (AID 2282982; active = hit-call score of the fitted dose curve at least 0.9, where 1 is the maximum); conditions: HepG2 HNF4a transactivation reporter, mRNA readout
Chain of Hepatocyte nuclear factor 4-alpha (Homo sapiens) (P41235 whole entry, looked up): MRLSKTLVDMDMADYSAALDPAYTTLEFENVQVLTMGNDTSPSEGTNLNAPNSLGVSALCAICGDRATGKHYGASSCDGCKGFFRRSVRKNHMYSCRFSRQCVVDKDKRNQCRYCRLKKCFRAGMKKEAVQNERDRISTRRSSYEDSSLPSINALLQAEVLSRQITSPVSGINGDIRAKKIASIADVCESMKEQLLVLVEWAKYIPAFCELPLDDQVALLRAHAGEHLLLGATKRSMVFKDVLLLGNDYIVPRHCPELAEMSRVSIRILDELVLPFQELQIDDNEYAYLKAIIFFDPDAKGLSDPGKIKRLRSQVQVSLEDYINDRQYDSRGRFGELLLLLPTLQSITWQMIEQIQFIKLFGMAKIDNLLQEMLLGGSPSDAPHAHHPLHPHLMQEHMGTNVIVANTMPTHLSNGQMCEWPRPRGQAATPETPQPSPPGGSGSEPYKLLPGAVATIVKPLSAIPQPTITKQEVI
How it was run: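 Multiplexed reporter assay: transfected HepG2, 24 h exposure, total RNA → oligo(dT) RT → PCR → 6-FAM extension → HpaI digest → CE fluorescence. DMSO = negative control.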

[10] = ATG_M_06_TRANS: Attagene TRANS-FACTORIAL HepG2 Assay for M06 Transcription Factor (Internal Marker) (AID 2282983; active = hit-call score of the fitted dose curve at least 0.9, where 1 is the maximum;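 also: reporter transcript level by RT-PCR then capillary electrophoresis fluorescence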); conditions: HepG2 Attagene TRANS M06 internal marker reporter
How it was run: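 In this multiplexed HepG2 system, compounds are incubated 24 h with cells carrying GAL4-UAS reporter units. Reporter RNA is amplified and resolved by capillary electrophoresis, and induction is scored against DMSO.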

[11] = ATG_M_32_TRANS: Attagene TRANS-FACTORIAL HepG2 Assay for M32 Transcription Factor (Internal Marker) (AID 2282984; active = hit-call score of the fitted dose curve at least 0.9, where 1 is the maximum;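 also: transcript level of a background control reporter unit measured by RT-PCR and capillary electrophoresis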); conditions: HepG2 Attagene TRANS M32 internal marker reporter
How it was run: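 Cell-based TRANS-format assay in HepG2: exogenous chimeric GAL4 reporter units transiently expressed, compounds applied 24 h. Reporter mRNA detected by RT-PCR plus capillary electrophoresis; this readout is an internal background marker.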

[12] = biological target: Nuclear respiratory factor 1 (Homo sapiens) (UniProt Q16656); assay: ATG_NRF1_CIS: Attagene CIS-FACTORIAL HepG2 Assay for human Nuclear Respiratory Factor 1 (NRF1) Orphan Gene (AID 2282987); conditions: HepG2 NRF1 cis-element reporter, Attagene multiplex; actives raise or lower the signal
Chain of Nuclear respiratory factor 1 (Homo sapiens) (Q16656 whole entry, looked up, the tested form may be a part): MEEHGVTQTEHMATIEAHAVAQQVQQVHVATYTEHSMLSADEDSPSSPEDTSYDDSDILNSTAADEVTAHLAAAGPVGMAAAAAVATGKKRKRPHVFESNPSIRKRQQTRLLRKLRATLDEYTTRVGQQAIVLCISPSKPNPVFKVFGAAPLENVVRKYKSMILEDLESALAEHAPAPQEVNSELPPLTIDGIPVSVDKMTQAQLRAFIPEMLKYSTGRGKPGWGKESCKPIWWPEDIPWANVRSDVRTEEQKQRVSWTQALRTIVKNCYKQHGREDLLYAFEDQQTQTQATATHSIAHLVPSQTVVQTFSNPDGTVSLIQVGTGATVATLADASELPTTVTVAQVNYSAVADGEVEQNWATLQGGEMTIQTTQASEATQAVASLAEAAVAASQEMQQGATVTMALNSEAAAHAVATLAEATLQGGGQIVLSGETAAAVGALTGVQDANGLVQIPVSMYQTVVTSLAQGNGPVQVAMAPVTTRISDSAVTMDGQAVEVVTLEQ
How it was run: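 Fluorescence intensity of labelled reporter cDNA fragments, resolved by capillary electrophoresis, served as readout for NRF1 cis-element activity. Transiently transfected HepG2 cells were dosed for 24 hours; activity in either direction was fitted against DMSO negative control.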

[13] = biological target: Oxysterols receptor LXR-alpha (Homo sapiens) (UniProt Q13133); assay: ATG_LXRa_TRANS: Attagene TRANS-FACTORIAL HepG2 Assay for human Liver X Receptor alpha (LXRa) (AID 2282980; active = hit-call score of the fitted dose curve at least 0.9, where 1 is the maximum); conditions: HepG2 Attagene TRANS reporter, LXRa transactivation
How it was run: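 HepG2 cells were transiently transfected with multiplexed reporter units driven by chimeric LXRa–GAL4 fusion proteins, then dosed for 24 h. Reporter mRNA was quantified by RT-PCR, fluorescent labelling and capillary electrophoresis; gain of signal fitted against DMSO baseline.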

[14] = biological target: Nuclear receptor subfamily 4 group A member 2 (Homo sapiens) (UniProt P43354); assay: ATG_NURR1_TRANS: Attagene TRANS-FACTORIAL HepG2 Assay for human Nuclear Receptor Related Protein 1 (NURR1) (AID 2282985; active = hit-call score of the fitted dose curve at least 0.9, where 1 is the maximum); conditions: HepG2 Attagene TRANS reporter, mRNA readout
Chain of Nuclear receptor subfamily 4 group A member 2 (Homo sapiens) (P43354 whole entry, looked up, the tested form may be a part): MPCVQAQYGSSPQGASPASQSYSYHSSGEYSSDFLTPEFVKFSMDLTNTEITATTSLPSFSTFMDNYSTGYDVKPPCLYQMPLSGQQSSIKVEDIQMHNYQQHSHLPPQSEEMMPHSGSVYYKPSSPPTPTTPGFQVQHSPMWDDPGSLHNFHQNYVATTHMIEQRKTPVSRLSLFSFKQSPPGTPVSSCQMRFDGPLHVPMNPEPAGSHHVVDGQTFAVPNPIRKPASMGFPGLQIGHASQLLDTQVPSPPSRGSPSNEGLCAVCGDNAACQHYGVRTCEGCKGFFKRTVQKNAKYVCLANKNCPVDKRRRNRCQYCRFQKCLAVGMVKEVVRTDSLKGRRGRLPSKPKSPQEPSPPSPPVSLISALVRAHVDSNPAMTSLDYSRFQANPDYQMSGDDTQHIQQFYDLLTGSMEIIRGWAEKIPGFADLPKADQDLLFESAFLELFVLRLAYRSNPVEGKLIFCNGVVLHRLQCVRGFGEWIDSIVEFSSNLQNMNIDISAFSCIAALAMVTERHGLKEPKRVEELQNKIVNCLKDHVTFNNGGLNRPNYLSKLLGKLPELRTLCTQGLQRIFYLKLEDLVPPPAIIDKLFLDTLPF
How it was run: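 Measures transcriptional activation by an exogenous NR-Gal4 chimera in transfected HepG2 liver cells. After 24 h, reporter RNA is reverse-transcribed, amplified and resolved by capillary electrophoresis; DMSO defines baseline.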

[15] = biological target: Cellular tumor antigen p53 (Homo sapiens) (UniProt P04637); assay: ATG_p53_CIS: Attagene CIS-FACTORIAL HepG2 Assay for human p53 Transcription Factor (AID 2282994); conditions: HepG2 p53 cis-element reporter, Attagene mRNA; actives raise or lower the signal
Chain of Cellular tumor antigen p53 (Homo sapiens) (P04637 whole entry, looked up, the tested form may be a part): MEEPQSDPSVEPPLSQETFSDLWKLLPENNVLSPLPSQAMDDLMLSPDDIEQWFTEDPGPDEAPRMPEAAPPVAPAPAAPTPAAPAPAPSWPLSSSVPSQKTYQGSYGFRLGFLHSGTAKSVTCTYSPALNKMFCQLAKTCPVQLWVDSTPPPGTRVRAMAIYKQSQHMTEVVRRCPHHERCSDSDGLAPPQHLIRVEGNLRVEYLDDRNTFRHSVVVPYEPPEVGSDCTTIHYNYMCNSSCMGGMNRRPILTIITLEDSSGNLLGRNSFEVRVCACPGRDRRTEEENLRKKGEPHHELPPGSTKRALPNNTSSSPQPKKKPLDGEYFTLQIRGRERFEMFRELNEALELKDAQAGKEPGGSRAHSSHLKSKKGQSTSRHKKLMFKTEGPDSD
How it was run: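 Steps: transfect HepG2 with multiplexed cis reporter constructs; dose chemicals 24 h; extract RNA, reverse-transcribe, PCR-amplify reporter sequences; FAM-label, HpaI-digest, resolve fragments by CE. Activity fitted both directions relative to DMSO.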

[16] = BSK_3C_TissueFactor: BioMAP Diversity Plus: 3C Assay for Tissue Factor Biomarker Activity (AID 2282997); conditions: BioMAP 3C HUVEC, tissue factor biomarker readout; actives raise or lower the signal
How it was run: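 Readout: Tissue Factor ELISA. Cells: human primary umbilical vein endothelium. Time: 24 h after dosing. Analysis: bidirectional fit, DMSO baseline.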

[17] = BSK_3C_uPAR: BioMAP Diversity Plus: 3C Assay for Urokinase-type plasminogen activator receptor (uPAR) Biomarker Activity (AID 2282998); conditions: BioMAP 3C HUVEC, uPAR biomarker ELISA; actives raise or lower the signal
How it was run: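 Endothelial primary cells of human umbilical vein origin received test chemical; 24 h later uPAR was assayed by ELISA. Fitting was bidirectional, DMSO as negative control.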

[18] = BSK_3C_VCAM1: BioMAP Diversity Plus: 3C Assay for Vascular cell adhesion molecule 1 (VCAM1) Biomarker Activity (AID 2282999); conditions: BioMAP 3C HUVEC, VCAM1 ELISA, cytokine-stimulated; actives raise or lower the signal
How it was run: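 Activity fitted in both directions relative to DMSO, with ELISA measurement of the surface marker on primary HUVEC (3C) at 24 h post-treatment; parallel SRB staining (0.1% SRB, TCA-fixed, 560 nm) flagged overt cytotoxicity.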

[19] = biological target: Bile acid receptor (Homo sapiens) (UniProt Q96RI1); assay: ATG_FXR_TRANS: Attagene TRANS-FACTORIAL HepG2 Assay for Farnesoid X Receptor (FXR) (AID 2282979; active = hit-call score of the fitted dose curve at least 0.9, where 1 is the maximum;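 also: hits raise reporter mRNA above DMSO so AC50 marks FXR activation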); conditions: HepG2 Attagene TRANS FXR-GAL4 reporter transcription
Chain of Bile acid receptor (Homo sapiens) (Q96RI1 whole entry, looked up, the tested form may be a part): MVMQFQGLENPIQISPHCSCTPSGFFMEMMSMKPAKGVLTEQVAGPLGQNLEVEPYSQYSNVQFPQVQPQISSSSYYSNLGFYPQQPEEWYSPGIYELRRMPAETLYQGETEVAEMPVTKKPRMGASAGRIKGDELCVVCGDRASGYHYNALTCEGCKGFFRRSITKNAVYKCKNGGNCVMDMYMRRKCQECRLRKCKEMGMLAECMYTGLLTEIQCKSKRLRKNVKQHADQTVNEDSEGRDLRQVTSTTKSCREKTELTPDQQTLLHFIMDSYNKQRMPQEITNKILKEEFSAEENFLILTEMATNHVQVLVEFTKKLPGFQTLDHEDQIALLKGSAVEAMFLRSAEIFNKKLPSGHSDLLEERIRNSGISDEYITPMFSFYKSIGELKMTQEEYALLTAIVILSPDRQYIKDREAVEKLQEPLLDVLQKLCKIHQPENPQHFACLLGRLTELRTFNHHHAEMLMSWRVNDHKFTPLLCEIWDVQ
How it was run: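 HepG2 cells transiently transfected with reporter constructs in which a chimeric FXR-GAL4 protein drives a GAL4-UAS reporter; 24 h compound exposure. Reporter mRNA measured by RT-PCR, FAM labelling, HpaI digestion and capillary electrophoresis; gain-of-signal versus DMSO.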

Measured: AC50

CCOC(=O)CC(=O)c1ccccc1
inactive: [1] | [2] | [3] | [4] | [5] | [6] | [7] | [8]

CC(C)CO
not listed: [13] | [14] | [15] | [16] | [17] | [18] | [19]
inactive: all other assays above

C=CCOC(=O)c1ccc(C(=O)OCC=C)c(C(=O)OCC=C)c1
active: [7] 36.1 µM
inactive: [1] | [13] | [10] | [3] | [12] | [4] | [5] | [6] | [8]

Cc1c(C(=O)c2c[nH]n(C)c2=O)ccc(S(C)(=O)=O)c1C1=NOCC1
not listed: [6] | [13] | [16] | [17] | [18] | [19]
inactive: all other assays above

CC(C)CCCCCOC(=O)CS
active: [7] 19.5 µM
not listed: [2] | [5] | [13] | [19]
inactive: all other assays above

CC(=O)OC1CCCCC1C(C)(C)C (stereo not given)
inactive: [1] | [2] | [14] | [3] | [12] | [4] | [5] | [7] | [8] | [15]

O=C(Cl)c1ccc(C(=O)Cl)cc1
inactive: [1] | [14] | [3] | [12] | [5] | [7] | [8] | [15]

CC(C)(O)Cc1ccccc1
inactive: [1] | [11] | [14] | [3] | [4] | [5] | [6] | [7] | [8] | [15]

C=CC(C)(CCC=C(C)C)OC(=O)C=Cc1ccccc1 (stereo not given)
inactive: [19] | [2] | [10] | [3] | [12] | [4] | [5] | [6] | [8] | [15]
active: [7] 32.9 µM

CO[Si](CCCS)(OC)OC
not listed: [2] | [10] | [13] | [16] | [17] | [18] | [19]
inactive: all other assays above

Clc1cccnc1
not listed: [1] | [13] | [14] | [16] | [17] | [18]
inactive: all other assays above

Cc1c(Cl)cccc1Cl
inactive: [1] | [10] | [3] | [12] | [4] | [5] | [7] | [8]
